# Experimental data taken from PubChem BioAssay (NCI).
# Compounds without any hit were thinned out: in the full panel of roughly 83,000, 20% have a hit.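 Growth was measured after 48 h exposure to one concentration of compound in 96-well plates. Values under 10 count as active.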 Calls of active or inactive are those of the source.
# Tested on: SK-OV-3 ovarian
# Assay: NCI-60 one-dose screen, 48 h (100 = growth as untreated, 0 = no growth, -100 = all killed)
# Settings: 10 µM
row,Compound,growth
1,NC(=O)SCC(=O)Nc1ccc(S(N)(=O)=O)cc1,108% (inactive)
2,Cc1nc2ccc(CN(C)c3ccc(C(=O)N[C@@H](CCC(=O)O)C(=O)O)s3)cc2c(=O)[nH]1,55.3% (inactive)
3,COc1ccc(OC)c(/C=C/c2nc(SCc3ccccc3)n(-c3ccc(Cl)cc3)n2)c1,86.2% (inactive)
4,CN(C)C(=S)N/N=C\C=N/NC(=S)N(C)C,49.9% (inactive)
5,COc1ccc(N=C2C(=Nc3ccc(OC)cc3)N(c3ccc(N(C)C)cc3)C(=S)N2c2ccc(OC)cc2)cc1,87.9% (inactive)
6,COc1cccc(C2C3=C(COC3=O)N(CCO)c3cc(OC)ccc32)c1 (stereo not drawn),21.6% (inactive)
7,CCc1ccc2c(c1)N(CCO)C1=C(C(=O)OC1)C2c1ccccc1 (stereo not drawn),94.9% (inactive)
8,CO/N=C(/C(=O)NC1C(=O)N2C(C(=O)O)=C(COC(N)=O)CSC12)c1ccco1 (stereo not drawn),114% (inactive)
9,COc1ccc(N2C(=O)C3c4[nH]c5ccc(OCc6ccccc6)cc5c4C4CCC(C(C)C)CC4C3C2=O)cc1 (stereo not drawn),116% (inactive)
10,CCN(CC)CCNC(=O)c1ccc(NC(C)=O)cc1,102% (inactive)
11,CN(C)CCN1C(=O)c2cccc3cc(N)cc(c23)C1=O,36.9% (inactive)
12,COc1ccc2c(c1)nc(N)c1c3cccnc3cn21,9.24% (active)
13,CN1CC[C@@H](c2c(O)cc(O)c3c(=O)cc(-c4ccccc4Cl)oc23)[C@@H](O)C1,47.6% (inactive)
14,O=C(/C=C/c1cc2ccccc2[nH]c1=O)c1ccc2c(c1)OCO2,102% (inactive)
15,CCCC1(CC(=O)O)OCCc2c1[nH]c1ccccc21 (stereo not drawn),217% (inactive)
16,C=C(Cl)[C@@](Cl)(CBr)CC[C@@H](Br)C(C)(C)Cl,93.5% (inactive)
17,CC[C@H](C)C(=O)O[C@H]1CCC=C2C=C[C@H](C)C(CCC3C[C@@H](O)CC(=O)O3)[C@H]21 (stereo partly drawn),70.9% (inactive)

row,Compound,growth
1,CC1CN(Cc2ccccc2)C(=O)NC1=O (stereo not drawn),111% (inactive)
2,Cc1cccc2c(NCCN(C)C)c3cccc(C(=O)NCCN(C)C)c3nc12,19.7% (inactive)
3,O=C(CCCCCCC(=O)Nc1cccnc1)NO,78.9% (inactive)
4,O=C1OCC2=C1C(c1cccc(Br)c1)c1cc3c(cc1N2CCO)CCC3 (stereo not drawn),28.8% (inactive)
5,O=C(CNC(=O)OCc1ccccc1)NCC(=O)Oc1ccc([N+](=O)[O-])cc1,100% (inactive)
6,CC(C)C[C@H](NC(=O)[C@H](Cc1cccc2ccccc12)NS(=O)(=O)c1cccc2cccnc12)B(O)O,0.299% (active)
7,COc1cc(NC(=O)CSc2nc3ccccc3c(=O)n2CCc2ccccc2)cc(OC)c1OC,-37.5% (active)
8,CCOCCOCCOCCOCCOCCOCCOCCOCCOCCO (tested in a mixture with another compound),38.2% (inactive)
9,COc1cc(OC)cc(-c2cncn2-c2ccc(-c3nc4cc(OC)cc(OC)c4s3)cc2)c1,70.5% (inactive)
10,Nc1ncn(C2OC(CO)C(O)C2O)c(=O)n1 (stereo not drawn),12.3% (inactive)
11,N#Cc1c(C#N)c(SSc2c(C#N)c(C#N)c(N)n2-c2ccccc2)n(-c2ccccc2)c1N,115% (inactive)
12,CCCCCCCCCCCCCCCCCCOCC(COCCOCC[N+]1(CCCCCC(=O)[O-])CCCC1)Oc1ncccn1 (stereo not drawn),83.5% (inactive)
13,O=C1NC(=O)N(Cc2ccccc2)CC1Br (stereo not drawn),87% (inactive)
14,C=C(NC(=O)C(=C)NC(=O)c1csc(C2=NC3c4csc(n4)C4NC(=O)c5csc(n5)C(C(C)(O)C(C)O)NC(=O)C5CSC(=N5)/C(=C/C)NC(=O)C(C(C)O)NC(=O)c5csc(n5)C3(CC2)NC(=O)C(C)NC(=O)C(=C)NC(=O)C(=C)NC(=O)C(C(C)C)NC2C=Cc3c(C(C)O)cc(nc3C2O)C(=O)OC4C)n1)C(N)=O (stereo not drawn),61.9% (inactive)
15,O=C1ON=[N+](c2ccc(Cc3ccc([N+]4=NOC(=O)C4CN4CCOCC4)cc3)cc2)C1CN1CCOCC1 (stereo not drawn),88% (inactive)
16,C/C(=N\Nc1nc2ccccc2s1)c1ccncn1,37.7% (inactive)
